Measured values from PubChem BioAssay (NCI).
Several values for one entry are separate records, joined by “and”; a condition that tells them apart may be missing. Equal values may be shown once. Compounds without any hit were thinned out: in the full panel of roughly 83,000, 20% have a hit.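 Testing used 96-well plates and a 48-hour single-concentration exposure. Example: -40 means 40% of the starting cells died.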 Activity calls are given as the source filed them. The calls were made as follows: active = growth percent below 10; inactive = the rest.

The compounds below were run on HS 578T breast (assay: NCI-60 one-dose screen, 48 h (100 = growth as untreated, 0 = no growth, -100 = all killed)). Conditions: 10 µM unless noted.

| Structure (SMILES) | growth |
| --- | --- |
| Cc1ccc(Cl)cc1NC(=O)N/C(N)=N/c1nc2ccccc2s1 | 19% (inactive) |
| Nc1cc(-c2c[nH]c3ccc(Cl)cc23)nc2cc(-c3c[nH]c4ccccc34)nn12 | -3.21% (active) |
| COc1cc(CNC(=O)C[C@H](C)CCC=C(C)C)ccc1OCc1cn(-c2ccc(Cl)c(Cl)c2)nn1 | 57% (inactive) |
| C[C@@H](Nc1c(C#N)cnc2ccc(-c3cnc4[nH]ncc4c3)cc12)c1ccccc1 | -19.5% (active) |
| COc1ccc(C2=NN(C(=O)[C@H]3[C@@H](c4ccco4)c4sc(=O)[nH]c4S[C@@H]3C)C(c3ccc4ccccc4c3)C2)cc1 (stereo partly drawn) | 29.6% (inactive) |
| Cc1cc(C)c2[nH]c(=O)c(C(c3nnnn3Cc3ccc4c(c3)OCO4)N3CCN(C)CC3)cc2c1 (stereo not drawn) | 108% (inactive) |
| COc1ccc(NC(=O)N/N=C/c2c[nH]c3ccccc23)cc1 | 27.1% (inactive) |
| COc1ccc2[nH]c(O)c(N=NC(=O)c3ccc4nc(-c5ccc(Cl)cc5)[nH]c4c3)c2c1 | 37.7% (inactive) |
| Cc1ccc(O)cc1Nc1nc(SCCN2CCOCC2)nc2c1cnn2CC(Cl)c1ccc(Br)cc1 (stereo not drawn) | -25.8% (active) |
| CCOc1ccccc1[C@H]1C(C(=O)c2ccc(Cl)cc2)C2(N[C@@H]1c1ccccc1)C(=O)Nc1ccc(Br)cc12 (stereo partly drawn) | -5.81% (active) |
| CC1(C)CC(=O)C2=C(C1)OC(N)=C(c1nc3ccccc3[nH]1)C2c1ccc(Cl)cc1 (stereo not drawn) | 6.8% (active) and 119% (inactive) |
| COc1ccc(-c2cc(C(=O)N=Nc3c(O)[nH]c4ccc(Cl)cc34)c3ccccc3n2)cc1OC | 110% (inactive) |
| COc1ccc2c(c1)c(-c1cc(N)n3nc(-c4c[nH]c5ccccc45)cc3n1)cn2C | -17.9% (active) |
| Cc1ccc2c(c1)nc(-c1ccccc1)n2CC(=O)N=Nc1c(O)[nH]c2ccc(Cl)cc12 | -32.9% (active) |
| CS(=O)(=O)Nc1cccc(-n2c(COc3ccc(OC(F)(F)F)cc3)nc3ccccc32)c1 | 47.9% (inactive) and 101% (inactive) |
| Oc1ccc(Cl)c(Nc2nc(SCCN3CCOCC3)nc3c2cnn3CC(Cl)c2ccc(Br)cc2)c1 (stereo not drawn) | -15.5% (active) |
| COc1ccccc1NC(=O)N/N=C/c1c[nH]c2ccccc12 | 23.8% (inactive) |
| Nc1cccc(-n2c(COc3ccc(I)cc3)nc3ccccc32)c1 | 63.2% (inactive) and 110% (inactive) |
| O=C1CCC(N2C(=O)c3cccc(NCCCCCC(=O)N4CCN(c5ccc6nc7c(nc6c5C(F)(F)F)C(=O)c5ncccc5C7=O)CC4)c3C2=O)C(=O)N1 (stereo not drawn) | -11.5% (active) |

| Structure (SMILES) | growth |
| --- | --- |
| OCCn1cc(-c2nc3ccc4[nH]ncc4c3c3c2CCCC3)cn1 | 21.6% (inactive) |
| Cc1ccc(N=Nc2c(N)nn3c(-c4cc5cc(Br)ccc5oc4=O)ccnc23)cc1 | 69.4% (inactive) |
| COc1ccc(C(=O)C[n+]2cccc3c4ccccc4ccc32)cc1 | 58.9% (inactive) |
| CCCCCCCCCc1ccc(C(=O)Nc2cc(C)ccc2C(=O)OC)cc1 | 106% (inactive) |
| Cc1nc(Nc2ccccn2)sc1C1=NNC(c2ccccc2F)C1 (stereo not drawn) | 87.6% (inactive) |
| NS(=O)(=O)c1ccc(Nc2nc(N/N=C/c3cc(Br)c(O)c(Br)c3)nc(Nc3ccccc3)n2)cc1 | -8.25% (active) |
| C=CC(=O)Nc1ccc(C(=O)/C=C/c2ccc(N(C)C)cc2)c(O)c1 | 21.7% (inactive) |
| CCCCCCCCc1ccc(C(=O)Nc2cccc(O)c2)cc1 | 81.4% (inactive) |
| Clc1ccc(-c2nc3c4c(-c5ccccc5)c(-c5ccccc5)n(Cc5ccccc5)c4ncn3n2)cc1 | -8.15% (active) |
| Nc1nn2c(-c3cc4cc(Br)ccc4oc3=O)ccnc2c1N=Nc1ccc(S(N)(=O)=O)cc1 | 102% (inactive) |
| Cc1ccc(C(=O)Nc2cc(-n3ccnc3)cc(C(F)(F)F)c2)cc1-n1cc(-c2cnc3cccnn23)nn1 | 94.9% (inactive) |
| Cc1cccc(C)c1Nc1nnc(-c2c[nH]c3ccccc23)o1 | 95.9% (inactive) |
| COc1cc(CNC(=O)C[C@H](C)CCC=C(C)C)ccc1OCc1cn(-c2cccc(C(F)(F)F)c2)nn1 | 94.3% (inactive) |
| CC1=C(C(=O)OCc2ccccc2)C(c2ccc(N(C)C)cc2)n2c(nc3ccccc32)N1 (stereo not drawn) | 61.7% (inactive) |
| CCc1ccc(SC2c3cc(OC)ccc3Oc3nc(N)c(C#N)c(N)c32)cc1 (stereo not drawn) | -40.5% (active) |
| CCCn1c(NC(=O)c2cccc(C(N)=O)c2)nc2cc(CN3CCCCC3)ccc21 | 119% (inactive) |
| C/C(=N/O)c1ccc(NC(=O)CSc2nnc(-c3ccc(-c4nc5ccc(Cl)cc5[nH]4)cc3)o2)cc1 | -13.3% (active) |
| CC[C@@]12CC(C(=O)OC)=C3Nc4cc5c(cc4[C@@]34CCN(C[C@H]3O[C@H]31)[C@@H]24)[C@@H]1[C@H](O5)[C@@H](O)[C@@]2(CC)CC(C(=O)OC)=C3Nc4cc(O)ccc4[C@@]34CCN1[C@@H]24 | 6.27% (active) |
| N#Cc1c(-c2ccc(F)cc2)nc(SCc2ccccc2)nc1N1CCNCC1 | -45.6% (active) |
